The sample as a whole holds a higher share of the strongest signals than the screen did.
What was measured:
Assay in all cases: glycan array binding signal (z-score within array); higher = stronger binding
Conditions in all cases: glycan notation: IUPAC condensed, linker removed
[1] = biological target: GlcNAc(b1-2)[GlcNAc(b1-4)]Man(a1-3)[GlcNAc(b1-4)][GlcNAc(b1-2)Man(a1-6)]Man(b1-4)GlcNAc(b1-4)GlcNAc
Summary of the method: (§1)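 The Consortium for Functional Glycomics database supplied 3228 glycan arrays, of which those lacking an available protein sequence were dropped. The binding signal, a within-array Z-score, was averaged across arrays of the same protein sequence and across linkers. Negative scores can be read as non-binding.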

[2] = biological target: GlcNAc(b1-2)[GlcNAc(b1-4)]Man(a1-3)[GlcNAc(b1-4)][GlcNAc(b1-2)[GlcNAc(b1-6)]Man(a1-6)]Man(b1-4)GlcNAc(b1-4)[Fuc(a1-6)]GlcNAc
Summary of the method: as §1

[3] = biological target: GlcNAc(b1-2)[GlcNAc(b1-6)]Man(a1-6)[GlcNAc(b1-2)Man(a1-3)]Man(b1-4)GlcNAc(b1-4)[Fuc(a1-6)]GlcNAc
Summary of the method: as §1

[4] = biological target: GlcNAc(b1-2)[GlcNAc(b1-6)]Man(a1-6)[GlcNAc(b1-4)][GlcNAc(b1-2)Man(a1-3)]Man(b1-4)GlcNAc(b1-4)GlcNAc
Summary of the method: as §1

GlcNAc(b1-3)Gal = biological target: GlcNAc(b1-3)Gal
Summary of the method: as §1

GlcNAc(b1-3)GalNAc = biological target: GlcNAc(b1-3)GalNAc
Summary of the method: as §1

[5] = biological target: GlcNAc(b1-3)[GlcNAc(b1-6)]Gal(b1-4)GlcNAc
Summary of the method: as §1

[6] = biological target: GlcNAc(b1-3)[GlcNAc(b1-6)]GalNAc
Summary of the method: as §1

GlcNAc(b1-6)GalNAc = biological target: GlcNAc(b1-6)GalNAc
Summary of the method: as §1

[7] = biological target: Man(a1-2)Man(a1-6)[Man(a1-3)]Man(a1-6)[Man(a1-2)Man(a1-2)Man(a1-3)]Man(b1-4)GlcNAc(b1-4)GlcNAc
Summary of the method: as §1

[8] = biological target: Man(a1-3)[Man(a1-6)]Man(b1-4)GlcNAc(b1-4)[Fuc(a1-6)]GlcNAc
Summary of the method: as §1

[9] = biological target: Neu5Ac(a2-3)Gal(b1-3)GalNAc6S
Summary of the method: as §1

[10] = biological target: Neu5Ac(a2-3)Gal(b1-3)GlcNAc(b1-4)Gal(b1-4)Glc
Summary of the method: as §1

[11] = biological target: Neu5Ac(a2-3)Gal(b1-3)GlcNAc6S
Summary of the method: as §1

[12] = biological target: Neu5Ac(a2-3)Gal(b1-3)[GlcNAc(b1-6)]GalNAc
Summary of the method: as §1

[13] = biological target: Neu5Ac(a2-3)Gal(b1-4)GlcNAc(b1-3)Gal(b1-4)GlcNAc(b1-3)Gal(b1-4)GlcNAc
Summary of the method: as §1

[14] = biological target: Neu5Ac(a2-3)Gal(b1-4)GlcNAc(b1-3)Gal(b1-4)GlcNAc(b1-6)[Gal(b1-3)]GalNAc
Summary of the method: as §1

[15] = biological target: Neu5Ac(a2-3)Gal(b1-4)GlcNAc(b1-3)[Neu5Ac(a2-3)Gal(b1-4)GlcNAc(b1-6)]GalNAc
Summary of the method: as §1

[16] = biological target: Neu5Ac(a2-3)Gal(b1-4)GlcNAc(b1-6)GalNAc
Summary of the method: as §1

[17] = biological target: Neu5Ac(a2-3)Gal(b1-4)[Fuc(a1-3)]GlcNAc(b1-3)Gal(b1-4)GlcNAc
Summary of the method: as §1

Neu5Ac(a2-3)GalNAc = biological target: Neu5Ac(a2-3)GalNAc
Summary of the method: as §1

[18] = biological target: Neu5Ac(a2-6)Gal(b1-4)GlcNAc(b1-2)Man(a1-3)[GlcNAc(b1-4)][Neu5Ac(a2-6)Gal(b1-4)GlcNAc(b1-2)Man(a1-6)]Man(b1-4)GlcNAc(b1-4)GlcNAc
Summary of the method: as §1

[19] = biological target: Neu5Ac(a2-6)Gal(b1-4)GlcNAc(b1-2)Man(a1-3)[Neu5Ac(a2-6)Gal(b1-4)GlcNAc(b1-2)Man(a1-6)]Man(b1-4)GlcNAc(b1-4)GlcNAc
Summary of the method: as §1

[20] = biological target: Neu5Ac(a2-6)Gal(b1-4)GlcNAc(b1-2)Man(a1-6)[Man(a1-3)]Man(b1-4)GlcNAc(b1-4)GlcNAc
Summary of the method: as §1

[21] = biological target: Neu5Ac(a2-6)Gal(b1-4)GlcNAc(b1-3)Gal(b1-4)GlcNAc(b1-6)[Gal(b1-3)]GalNAc
Summary of the method: as §1

[22] = biological target: Neu5Ac(a2-6)GlcNAc(b1-4)GlcNAc(b1-4)GlcNAc
Summary of the method: as §1

[23] = biological target: Neu5Ac(a2-8)Neu5Ac(a2-3)Gal(b1-3)GalNAc(b1-4)[Neu5Ac(a2-8)Neu5Ac(a2-3)]Gal(b1-4)Glc
Summary of the method: as §1

[24] = biological target: Neu5Ac(a2-8)Neu5Ac(a2-3)[GalNAc(b1-4)]Gal(b1-4)Glc
Summary of the method: as §1

[25] = biological target: Neu5Ac(a2-8)Neu5Ac(a2-8)Neu5Ac(a2-3)[Gal(b1-3)GalNAc(b1-4)]Gal(b1-4)Glc
Summary of the method: as §1

[26] = biological target: Neu5Ac(a2-8)Neu5Ac(a2-8)Neu5Ac(a2-8)Neu5Ac(a2-3)[GalNAc(b1-4)]Gal(b1-4)Glc
Summary of the method: as §1

[27] = biological target: Neu5Gc(a2-3)Gal(b1-3)GlcNAc
Summary of the method: as §1

B1: Cohesin-marm-DC-ASGPR (protein)
chain: LDITSHHHHHHDDLDAVRIKVDTVNAKPGDTVRIPVRFSGIPSKGIANCDFVYSYDPNVLEIIEIEPGDIIVDPNPDKSFDTAVYPDRKIIVFLFAEDSGTGAYAITKDGVFATIVAKVKEGAPNGLSVIKFVEVGGFANNDLVEQKTQFFDGGVNVGDTTEPATPTTPVTTPTTTDDLDAASSKFQRDLVTLRTDFSNFTSNTLAEIQALTSQGSSLQETIASLKAEVEGHKQELQAGASELQEHNKQKAHLGRCPHTCVCPSSFVCVPVHSEILLRVQQLVQDLNKLSCQVAILKNNATTERTCCPINWVEHQGSCYWFSRSGKTWPEAERYCQLENTHLVVINSREEQNFVQAHLGSAYTWMGLSDPEGVWKWVDGTDYSSGFQNWKPGQPDDWQGHGLGGGEDCAHFHPDGRWNDDVCQRSYHWVCEAGLTQASQDSHAS
With B1 the “glycan array binding signal (z-score)” value [1] was -0.278, the “glycan array binding signal (z-score)” value [2] was -0.313 and the “glycan array binding signal (z-score)” value [3] was -0.298. For the same binder, the “glycan array binding signal (z-score)” value [4] was -0.311, the “glycan array binding signal (z-score)” value (GlcNAc(b1-3)Gal) was -0.306 and the “glycan array binding signal (z-score)” value (GlcNAc(b1-3)GalNAc) was -0.287. The “glycan array binding signal (z-score)” value [5] was -0.313, the “glycan array binding signal (z-score)” value [6] was -0.291 and the “glycan array binding signal (z-score)” value (GlcNAc(b1-6)GalNAc) was 4.74. For the same binder, the “glycan array binding signal (z-score)” value [7] was -0.287, the “glycan array binding signal (z-score)” value [8] was -0.31 and the “glycan array binding signal (z-score)” value [9] was -0.245. For the same binder, the “glycan array binding signal (z-score)” value [10] was -0.303, the “glycan array binding signal (z-score)” value [11] was -0.277 and the “glycan array binding signal (z-score)” value [12] was -0.303. For the same binder, the “glycan array binding signal (z-score)” value [13] was -0.288, the “glycan array binding signal (z-score)” value [14] was -0.307 and the “glycan array binding signal (z-score)” value [15] was -0.311. The “glycan array binding signal (z-score)” value [16] was 4.81, the “glycan array binding signal (z-score)” value [17] was -0.244 and the “glycan array binding signal (z-score)” value (Neu5Ac(a2-3)GalNAc) was -0.309. For the same binder, the “glycan array binding signal (z-score)” value [18] was -0.308, the “glycan array binding signal (z-score)” value [19] was -0.126 and the “glycan array binding signal (z-score)” value [20] was -0.314. For the same binder, the “glycan array binding signal (z-score)” value [21] was -0.308, the “glycan array binding signal (z-score)” value [22] was -0.312 and the “glycan array binding signal (z-score)” value [23] was -0.296. For the same binder, the “glycan array binding signal (z-score)” value [24] was 3.43, the “glycan array binding signal (z-score)” value [25] was -0.305 and the “glycan array binding signal (z-score)” value [26] was 5.27. The “glycan array binding signal (z-score)” value [27] was -0.264.
